PubChem BioAssay (NCI)
Values joined by “and” are separate entries in the source; they are usually repeats but may differ in a detail not shown here. Equal values may be shown once. The panel holds about 79,000 compounds, 15% with a hit somewhere; the sample as a whole holds those more often. Active and inactive are the calls of the source. Rule as the data show it: active = growth inhibition above about 70%; inactive = the rest.

Columns and labels:
[1] = NCI Yeast Anticancer Drug Screen. Data for the rad50 strain (AID 155);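 also: 0% = growth of vehicle-only cultures of the same strain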; conditions: S. cerevisiae rad50 strain growth inhibition, hits give high values
Method in brief: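 Growth of the mutant yeast was measured after compound exposure and referenced to vehicle-treated cultures.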

[2] = NCI Yeast Anticancer Drug Screen. Data for the mec2-1 strain (AID 157); conditions: S. cerevisiae mec2-1 strain, hits give high values
Method in brief: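 Cells of the genetically defined mec2-1 yeast strain are incubated with test compound. Inhibition of growth is calculated against vehicle-treated controls.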

[3] = NCI Yeast Anticancer Drug Screen. Data for the sgs1 mgt1 strain (AID 161);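 also: 0% = growth of cultures given vehicle only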; conditions: S. cerevisiae sgs1 mgt1 strain, hits give high values
Method in brief: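 Genetically altered yeast, compound exposure, growth inhibition relative to vehicle.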

[4] = NCI Yeast Anticancer Drug Screen. Data for the cln2 rad14 strain (AID 165);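 also: 0% = growth equal to vehicle treated cultures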; conditions: S. cerevisiae cln2 rad14 strain, hits give high values
Method in brief: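 The screen exposed genetically defined yeast (cln2 rad14) to test compounds and scored growth inhibition relative to vehicle-treated controls.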

[5] = NCI Yeast Anticancer Drug Screen. Data for the bub3 strain (AID 167); conditions: S. cerevisiae bub3 mutant strain, hits give high values
Method in brief: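 Whole-cell yeast assay. The mutant strain was incubated with compounds, and growth inhibition was determined by comparison with vehicle-treated cells.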

[6] = NCI Yeast Anticancer Drug Screen. Data for the mlh1 rad18 strain (AID 175); conditions: S. cerevisiae mlh1 rad18 strain growth inhibition, hits give high values
Method in brief: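 Compound-treated yeast growth, normalised to vehicle controls. Strain bears defined DNA repair mutations.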

[7] = at 5.0 µM (retest, dose inferred, filed as 0.5)
[8] = at 50.0 µM (retest, dose inferred, filed as 5.0)

Measured: growth inhibition

Cc1ccc(NP(=O)(Oc2ccccc2)N(CCCl)CCCl)cc1 (stereo unspecified)
inactive: [1]; [7] 11% | [1]; [8] 10% | [2]; [7] -8% | [2]; [8] 10% | [2]; at 50.0 µM 23.9% | [3]; [7] 8% | [3]; [8] 20% | [4]; [7] 30% | [4]; [8] 61% | [4]; at 50.0 µM 56.5% | [5]; [7] 14% | [5]; [8] 32% | [5]; at 50.0 µM 62% | [6]; [7] -10% | [6]; [8] -5% | [6]; at 50.0 µM 54.6%
active: [1]; at 50.0 µM 74% | [3]; at 50.0 µM 73.5%

O=[N+]([O-])[O][Tl]([c]1ccccc1)[c]1ccccc1
inactive: [1]; [7] -4% | [1]; [8] 41% | [1]; at 50.0 µM 15.3% | [2]; [7] -4% | [2]; [8] 54% | [2]; at 50.0 µM 21.4% | [3]; [7] -4% | [3]; [8] 56% | [3]; at 50.0 µM 49.5% | [4]; [7] -4% | [4]; [8] 57% | [4]; at 50.0 µM 20.4% | [5]; [7] -3% | [5]; at 50.0 µM 51.8% | [6]; [7] -3% | [6]; [8] 41% | [6]; at 50.0 µM 8.3%
active: [5]; [8] 75%

Oc1ccc(Br)cc1C1N(Cc2ccc(N(CCCl)CCCl)cc2Cl)CCCN1Cc1ccc(N(CCCl)CCCl)cc1Cl
active: [1]; [8] 98% | [2]; [8] 99% | [3]; [8] 99% | [4]; [7] 70% | [4]; [8] 98% | [5]; [7] 84% | [5]; [8] 99% | [6]; [7] 98% | [6]; [8] 98%
inactive: [1]; [7] 69% | [1]; at 50.0 µM 10.7% | [2]; [7] 47% | [2]; at 50.0 µM 63% | [3]; [7] 54% | [3]; at 50.0 µM 23.7% | [4]; at 50.0 µM 8.95% | [5]; at 50.0 µM 52% | [6]; at 50.0 µM 46.5%

CC(C)c1c(O)c(O)c2c(c1O)C(=O)C(O)=C1C(C)(C)CCC[C@@]12C
inactive: [1]; [7] 48% | [4]; [7] 64%
active: [1]; [8] 95% | [1]; at 50.0 µM 86.8% | [2]; [7] 72% | [2]; [8] 96% | [2]; at 50.0 µM 88.8% | [3]; [7] 79% | [3]; [8] 95% | [3]; at 50.0 µM 88.6% | [4]; [8] 96% | [4]; at 50.0 µM 85.8% | [5]; [7] 84% | [5]; [8] 95% | [5]; at 50.0 µM 84.9% | [6]; [7] 86% | [6]; [8] 89% | [6]; at 50.0 µM 80.4%

O=C1C(Br)=CC2(C=C1Br)CCNc1c(O)c3c4c(c12)=NCCC=4C=N3
inactive: [1]; [7] 31% | [1]; at 50.0 µM 57.9% | [2]; [7] 15% | [2]; [8] 44% | [2]; at 50.0 µM 46.5% | [3]; [7] 17% | [3]; at 50.0 µM 54.2% | [4]; [7] -1% | [4]; [8] 50% | [4]; at 50.0 µM 24.9% | [5]; [7] -14% | [5]; at 50.0 µM 49.6% | [6]; [7] 25% | [6]; at 50.0 µM 57.5%
active: [1]; [8] 72% | [3]; [8] 71% | [5]; [8] 78% | [6]; [8] 75%

O=C(CBr)OCc1ccccc1
active: [1]; [7] 96% and 98% | [1]; [8] 99% | [1]; at 50.0 µM 99.5% | [2]; [7] 98% and 99% | [2]; [8] 99% and 100% | [2]; at 50.0 µM 99.8% | [3]; [7] 97% and 100% | [3]; [8] 99% and 100% | [3]; at 50.0 µM 99.7% | [4]; [7] 84% and 93% | [4]; [8] 99% | [4]; at 50.0 µM 99.4% | [5]; [7] 97% and 99% | [5]; [8] 99% | [5]; at 50.0 µM 99.4% | [6]; [7] 99% | [6]; [8] 99% | [6]; at 50.0 µM 99.4%

C[C@]12CC[C@H](OC(=O)COc3ccc(N(CCCl)CCCl)cc3)C[C@@H]1CC[C@@H]1[C@@H]2CC[C@]2(C)NC(=O)CC[C@@H]12
active: [1]; at 50.0 µM 70%
inactive: [1]; [7] 17% | [1]; [8] 50% | [2]; [7] 7% | [2]; [8] 11% | [2]; at 50.0 µM 49.2% | [3]; [7] 19% | [3]; [8] 57% | [3]; at 50.0 µM 19.1% | [4]; [7] 17% | [4]; [8] 36% | [4]; at 50.0 µM 5.4% | [5]; [7] 22% | [5]; [8] 59% | [5]; at 50.0 µM 16.1% | [6]; [7] 25% | [6]; [8] 48% | [6]; at 50.0 µM 8.2%
